The experiment addresses Chromo domain-containing protein 1 (Saccharomyces cerevisiae (strain ATCC 204508 / S288c) (Baker's yeast)) (UniProt P32657). The experiment can be described thus: ScCHD-1 Enzyme Inhibition Assay. The class given is functional. Further details: scale not given: in the data most compounds retested in dose-response had high values. The conditions noted are these: 30 µM.
Chromo domain-containing protein 1 (Saccharomyces cerevisiae (strain ATCC 204508 / S288c) (Baker's yeast)), sequence (P32657 whole entry, the tested form may be a part): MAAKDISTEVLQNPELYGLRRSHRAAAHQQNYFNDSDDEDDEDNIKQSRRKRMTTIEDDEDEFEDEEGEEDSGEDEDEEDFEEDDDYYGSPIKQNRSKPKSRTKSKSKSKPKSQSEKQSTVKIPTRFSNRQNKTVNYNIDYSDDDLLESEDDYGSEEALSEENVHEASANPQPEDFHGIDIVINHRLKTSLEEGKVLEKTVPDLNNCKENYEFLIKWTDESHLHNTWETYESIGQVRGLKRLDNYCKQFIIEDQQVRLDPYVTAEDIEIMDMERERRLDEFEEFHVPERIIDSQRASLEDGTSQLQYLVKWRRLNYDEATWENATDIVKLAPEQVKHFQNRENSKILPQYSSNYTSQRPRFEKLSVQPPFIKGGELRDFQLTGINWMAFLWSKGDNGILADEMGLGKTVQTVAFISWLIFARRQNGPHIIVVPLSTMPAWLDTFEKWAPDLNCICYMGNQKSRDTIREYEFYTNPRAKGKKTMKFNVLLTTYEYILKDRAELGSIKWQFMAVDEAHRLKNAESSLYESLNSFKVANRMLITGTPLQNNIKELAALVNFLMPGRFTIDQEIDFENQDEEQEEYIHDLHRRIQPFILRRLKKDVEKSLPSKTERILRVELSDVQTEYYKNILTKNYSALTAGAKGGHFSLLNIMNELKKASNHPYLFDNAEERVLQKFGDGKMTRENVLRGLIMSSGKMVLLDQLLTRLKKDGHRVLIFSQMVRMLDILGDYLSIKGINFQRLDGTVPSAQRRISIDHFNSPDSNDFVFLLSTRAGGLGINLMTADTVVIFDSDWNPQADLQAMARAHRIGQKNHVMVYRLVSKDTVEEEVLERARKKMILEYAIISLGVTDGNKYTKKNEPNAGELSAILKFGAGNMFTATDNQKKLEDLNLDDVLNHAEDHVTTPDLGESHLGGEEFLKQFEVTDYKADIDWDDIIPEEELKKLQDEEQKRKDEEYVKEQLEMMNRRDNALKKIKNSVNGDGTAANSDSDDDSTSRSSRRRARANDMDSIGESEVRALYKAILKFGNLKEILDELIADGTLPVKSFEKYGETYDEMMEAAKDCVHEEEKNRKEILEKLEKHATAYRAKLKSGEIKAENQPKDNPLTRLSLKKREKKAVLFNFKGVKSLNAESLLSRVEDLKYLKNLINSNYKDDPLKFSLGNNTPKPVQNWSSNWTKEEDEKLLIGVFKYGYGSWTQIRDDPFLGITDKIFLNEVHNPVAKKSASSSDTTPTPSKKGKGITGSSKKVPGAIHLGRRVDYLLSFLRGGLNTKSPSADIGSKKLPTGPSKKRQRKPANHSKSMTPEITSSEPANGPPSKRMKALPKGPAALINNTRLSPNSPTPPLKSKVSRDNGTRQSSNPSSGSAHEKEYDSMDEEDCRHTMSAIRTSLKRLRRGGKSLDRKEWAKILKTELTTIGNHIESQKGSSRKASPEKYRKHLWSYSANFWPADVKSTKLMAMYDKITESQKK
On to `COCCc1ncc(CN2CCC(Oc3ccccc3C)CC2)cn1`, for which the Percent Effect was -22.7%.

On to `COCCCN1CC2(CCCCN2C(=O)c2ccsc2)CC1=O` (stereo not given), for which the Percent Effect came out at 2.21%.

With `CCc1nc(C2CCCN2CCn2cncn2)no1` (stereo not given), the Percent Effect is -4.93%.

Turning to `O=C(NCCOc1ccc(Cl)cc1)N1CCS(=O)(=O)CC1`, the Percent Effect is -6.32%.

For the compound `COC(=O)CC(c1ccccc1)c1oc(C)cc(=O)c1O` (stereo not given), the Percent Effect is -1.53%. In the case of `COc1ncccc1CNC(=O)c1cccc(C)n1` it was -3.56%. For the compound `CC(C)CN(Cc1nc2c(cnn2C)c(=O)[nH]1)C(C)C`, the Percent Effect was 0.0184%. In the case of `CC(C)C(=O)N1CCC2(CCCN(CCOc3ccccc3)C2)C1` (stereo not given) it was 11.6%.

For the compound `Cc1ccc(-c2nc(CCNC(=O)NC3CCN(C)CC3)co2)cc1`, the Percent Effect was -12.9%. In the case of `COc1ccc(CNCc2ccnc(N3CCCCC3)c2)cc1OC` it was -2.92%; in that of `COc1ccc(CC(=O)N2C[C@@H]3COC[C@]3(CN(C)C)C2)cc1`, 1.23%; in that of `CC(=O)N1N=C(c2ccccc2)OC1C(=O)NCCc1cccc(Cl)c1` (stereo not given), -24.5%. Turning to `Cc1cnn(CC2CN(CC(=O)N(C)Cc3cccs3)CCO2)c1` (stereo not given), the Percent Effect is -11.2%. With `O=C(CC1CCCC1)N1C[C@@H]2CCN(c3cccnc3)C[C@@H]2C1` the figure was -2.18%.

Regarding `COc1ccc(CN2CCC3(CC(Nc4ccncn4)C3)C2)c(OC)c1` (stereo not given), the Percent Effect was -20.7%. In the case of `Cc1nn(C)c(N(C)C)c1CNCCNS(C)(=O)=O` it was -2.87%. On to `Cc1cc(-c2nn(C)c(Cl)c2CN2Cc3ccccc3C(O)C2)no1` (stereo not given), for which the Percent Effect is -1.98%. With `CCc1nnc(CN2CCCC(c3cc(C(F)(F)F)[nH]n3)C2)o1` (stereo not given), the Percent Effect is -3.78%. Take `CC[C@@H]1N(Cc2ccsc2)CCC[C@]12CCC(=O)N2CCOC`: the Percent Effect is -3.65%. In the case of `CC(c1nc(C2CC2)no1)N1CCN(Cc2ccsc2)CC1` (stereo not given) it was -5.15%. With `COc1cccc(OC)c1C(=O)N1CCN(c2ccccc2F)CC1` the figure was -24.9%. With `O=C(NCC1CC1)C1=NOC2(CCN(S(=O)(=O)c3cccs3)C2)C1` (stereo not given) the figure was 0.639%; with `Cc1ncc(S(C)(=O)=O)c(C2CCCNC2)n1` (stereo not given), 111%; with `O=C(NCCc1cccnc1)N1CCCC1c1ccsc1` (stereo not given), -9.16%. Consider `CNC(=O)[C@@H]1C[C@H]2CN(Cc3ccco3)C[C@H]2N1C`, for which the Percent Effect was -2.19%. With `Cc1ccc(Oc2ccc(NC(=O)NCC3CCOC3)cn2)cc1C` (stereo not given) the figure was -8.82%; with `O=C(Cc1n[nH]c2ccccc12)N1CCC(Nc2cccnn2)CC1`, -9.11%. Regarding `Cc1cc(C2CCCN(C(=O)c3c(C)nn4cccnc34)C2)n[nH]1` (stereo not given), the Percent Effect was -4.49%. With `CC(C)c1nc(C2CCCN2CC(=O)Nc2nncs2)no1` (stereo not given) the figure was 23.5%; with `CCn1ccnc1CN1CCN(CC(O)c2ccccc2)CC1` (stereo not given), -0.452%. In the case of `CO[C@@H]1CCN(C(=O)c2ccccn2)[C@H]1Cc1ccccc1`, the Percent Effect was -6.55%. With `Cc1noc(C(C)C)c1C(=O)NCCN1CCCCCC1=O` the figure was -7.87%; with `Cc1noc(C)c1CC(=O)OCC(=O)N1CCc2sccc2C1`, -8.07%. As to `COCc1nc(C(=O)N2CCCC(n3cccn3)C2)cs1` (stereo not given), the Percent Effect was -6.38%.

With `COCCN1CCCN(C(=O)NC(C)Cn2ccnc2)CC1` (stereo not given), the Percent Effect is -5.5%. In the case of `CC(C)(C)n1ncc2c1NC(=O)CC2c1ccsc1` (stereo not given) it was -1.82%; in that of `O=C(NCCO)c1ccn(-c2ccc3ccccn23)n1`, -0.759%; in that of `COc1ncccc1CNC(=O)c1cccnc1O`, -2.93%. With `CCc1cc(O)nc(C2CCCN2C(=O)c2cc(C)no2)n1` (stereo not given) the figure was -14.2%. In the case of `O=C(NC[C@]1(O)CN(Cc2ccccc2F)C[C@H]1O)c1ccccn1` it was -24.1%.

For the origin of these results see ChEMBL document CHEMBL3988442, “University of Dundee, Small-Polar-MMV Screening Library” (2021).
